# Inconclusive results are not listed. A call without a number means that no potency is given here. Unmarked numbers belong to inactive results. Calls of active or inactive are those of the source. Unless noted, calls follow the shape of the dose curve; as a rule, active = well fitted curve in the direction sought with a large enough effect in the repeat runs; inconclusive = weak or mixed curves; inactive = no such curve, though single readings can be large; an effect the other way counts as inactive or inconclusive.
# Experiments:
# [1] = molecular target: Aryl hydrocarbon receptor (Homo sapiens) (UniProt P35869); experiment: qHTS assay to identify small molecule that activate the aryl hydrocarbon receptor (AhR) signaling pathway (AID 743085); also: nearly all actives have a fitted effect of over 15% in size; also: potency is read from the fitted curve at half-maximal effect;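 as to activation: HG2L7.5c1 human HepG2 liver cells with stably integrated DRE-driven firefly reporter; series mostly up to about 70 µM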
# Sequence of Aryl hydrocarbon receptor (Homo sapiens) (P35869 whole entry, looked up): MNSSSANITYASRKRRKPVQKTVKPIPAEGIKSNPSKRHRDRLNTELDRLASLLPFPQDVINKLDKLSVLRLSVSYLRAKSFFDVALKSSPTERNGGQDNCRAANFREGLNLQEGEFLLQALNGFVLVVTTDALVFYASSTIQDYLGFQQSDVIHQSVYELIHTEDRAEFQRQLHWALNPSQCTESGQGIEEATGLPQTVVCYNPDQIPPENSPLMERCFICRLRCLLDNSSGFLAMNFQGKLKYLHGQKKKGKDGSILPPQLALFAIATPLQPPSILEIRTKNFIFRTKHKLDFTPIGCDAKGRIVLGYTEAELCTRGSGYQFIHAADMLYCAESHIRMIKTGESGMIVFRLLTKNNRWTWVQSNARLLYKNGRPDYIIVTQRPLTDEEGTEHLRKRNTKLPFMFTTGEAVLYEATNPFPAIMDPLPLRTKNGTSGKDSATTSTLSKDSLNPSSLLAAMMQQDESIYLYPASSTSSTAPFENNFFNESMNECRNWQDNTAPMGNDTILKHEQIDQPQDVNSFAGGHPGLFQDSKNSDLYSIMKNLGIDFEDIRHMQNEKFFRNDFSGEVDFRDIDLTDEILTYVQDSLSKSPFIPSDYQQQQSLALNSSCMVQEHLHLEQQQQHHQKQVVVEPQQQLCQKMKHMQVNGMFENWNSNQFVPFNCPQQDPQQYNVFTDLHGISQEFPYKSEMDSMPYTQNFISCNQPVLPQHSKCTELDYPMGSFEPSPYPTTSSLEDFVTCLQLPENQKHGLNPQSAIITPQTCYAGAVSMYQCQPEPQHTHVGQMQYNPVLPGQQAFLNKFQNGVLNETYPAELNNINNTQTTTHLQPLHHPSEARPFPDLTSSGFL
# Summary of the method: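 Compounds were tested in HepG2 hepatocellular carcinoma cells harbouring a stably integrated luciferase gene under control of 20 DREs. Increased reporter signal after 24 h treatment at 37C was taken as AhR activation.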
# [2] = qHTS assay to identify small molecule that activate the aryl hydrocarbon receptor (AhR) signaling pathway - cell viability counter screen (AID 743086);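 also: HepG2 liver cells carrying the AhR DRE luciferase reporter; series mostly up to about 70 µM; nearly all actives have a fitted effect of over 45% in size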
# Summary of the method: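 HepG2-AhR-luc (HG2L7.5c1) cells, 4000/well, treated 24 h at 37 C with compound; viability measured as CellTiter-Fluor fluorescence after 30 min in the same wells as the luciferase read.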
# [3] = molecular target: Peroxisome proliferator-activated receptor gamma (Homo sapiens) (UniProt P37231); experiment: qHTS assay to identify small molecule agonists of the peroxisome proliferator-activated receptor gamma (PPARg) signaling pathway (AID 743094; active = well fitted activation curve with a large enough effect in the signal ratio in the repeat runs, not every such curve was filed as active; the % refers to the signal ratio)
# Sequence of Peroxisome proliferator-activated receptor gamma (Homo sapiens) (P37231 whole entry, looked up): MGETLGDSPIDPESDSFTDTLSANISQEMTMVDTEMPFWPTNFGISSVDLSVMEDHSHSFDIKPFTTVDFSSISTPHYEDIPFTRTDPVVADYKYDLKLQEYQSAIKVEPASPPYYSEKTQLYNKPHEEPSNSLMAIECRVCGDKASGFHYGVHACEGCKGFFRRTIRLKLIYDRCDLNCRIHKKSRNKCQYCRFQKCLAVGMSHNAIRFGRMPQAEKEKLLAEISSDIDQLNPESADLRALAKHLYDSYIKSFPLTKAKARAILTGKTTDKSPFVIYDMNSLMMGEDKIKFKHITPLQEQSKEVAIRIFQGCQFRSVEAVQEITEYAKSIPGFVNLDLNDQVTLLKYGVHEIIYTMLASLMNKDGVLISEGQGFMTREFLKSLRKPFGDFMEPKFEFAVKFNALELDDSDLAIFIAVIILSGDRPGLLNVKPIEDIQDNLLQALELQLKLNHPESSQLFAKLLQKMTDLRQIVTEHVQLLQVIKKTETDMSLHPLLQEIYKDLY
# Summary of the method: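 Agonist activity was taken from a beta-lactamase reporter (FRET substrate, 1 h at room temperature) in HEK293H cells carrying a PPARg UAS-bla construct. Compounds in DMSO were incubated 17 h at 37C after a 5 h cell pre-incubation.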
# [4] = molecular target: Peroxisome proliferator-activated receptor gamma (Homo sapiens) (UniProt P37231); experiment: qHTS assay to identify small molecule antagonists of the peroxisome proliferator-activated receptor gamma (PPARg) signaling pathway (AID 743191; calls by dose curve; also: series mostly up to about 63 µM; nearly all actives have a fitted effect of over 30% in size)
# Summary of the method: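 GeneBLAzer PPARg UAS-bla HEK293H cells, 5 h post-plating, exposed to compounds 17 h at 37C. LiveBLAzer B/G FRET substrate added for 1 h at room temperature; beta-lactamase reporter read by fluorescence intensity.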
# [5] = qHTS assay to identify small molecule antagonists of the peroxisome proliferator-activated receptor gamma (PPARg) signaling pathway - cell viability counter screen (AID 743194); also: nearly all actives have a fitted effect of over 55% in size
# Summary of the method: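 Cytotoxicity counter screen in PPARg-bla HEK293H cells, same wells as reporter assay. Compounds plus 50 nM rosiglitazone (final) for 17 h at 37 C, then viability read by CellTiter-Glo luminescence.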
# [6] = qHTS assay for small molecule agonists of the antioxidant response element (ARE) signaling pathway (AID 743202; active = well fitted activation curve with a large enough effect in the signal ratio in the repeat runs, not every such curve was filed as active; the % refers to the signal ratio)
# Summary of the method: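 HepG2 ARE-bla reporter line, 2,000 cells/well; 5 h preincubation 37 C/5% CO2; compound (DMSO) 16 h 37 C; B/G FRET substrate 2 h RT; fluorescence intensity.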
# [7] = qHTS assay for small molecule activators of the heat shock response signaling pathway - cell viability counter screen (AID 743209); also: nearly all actives have a fitted effect of over 50% in size
# Summary of the method: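 Cytotoxicity counter screen run in the same wells as the heat-shock bla reporter assay: HeLa HSE-bla cells, 5 h compound exposure at 37 C, viability read by CellTiter-Glo luminescence.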
# [8] = qHTS assay for small molecule activators of the heat shock response signaling pathway (AID 743210; active = well fitted activation curve with a large enough effect in the signal ratio in the repeat runs, with a control signal flat, not every such curve was filed as active; the % refers to the signal ratio;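 also: HeLa cells with beta-lactamase reporter driven by heat shock elements; series mostly up to about 63 µM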)
# Summary of the method: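 Beta-lactamase reporter read-out: FRET substrate fluorescence after 2.5 h at RT, following 5 h compound treatment at 37 C of HeLa cells carrying HSE-driven bla reporter; quantitative HTS format.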
# [9] = molecular target: Peroxisome proliferator-activated receptor delta (Homo sapiens) (UniProt Q03181); experiment: qHTS assay to identify small molecule agonists of the peroxisome proliferator-activated receptor delta (PPARd) signaling pathway (AID 743212; calls by dose curve)
# Sequence of Peroxisome proliferator-activated receptor delta (Homo sapiens) (Q03181 whole entry, looked up): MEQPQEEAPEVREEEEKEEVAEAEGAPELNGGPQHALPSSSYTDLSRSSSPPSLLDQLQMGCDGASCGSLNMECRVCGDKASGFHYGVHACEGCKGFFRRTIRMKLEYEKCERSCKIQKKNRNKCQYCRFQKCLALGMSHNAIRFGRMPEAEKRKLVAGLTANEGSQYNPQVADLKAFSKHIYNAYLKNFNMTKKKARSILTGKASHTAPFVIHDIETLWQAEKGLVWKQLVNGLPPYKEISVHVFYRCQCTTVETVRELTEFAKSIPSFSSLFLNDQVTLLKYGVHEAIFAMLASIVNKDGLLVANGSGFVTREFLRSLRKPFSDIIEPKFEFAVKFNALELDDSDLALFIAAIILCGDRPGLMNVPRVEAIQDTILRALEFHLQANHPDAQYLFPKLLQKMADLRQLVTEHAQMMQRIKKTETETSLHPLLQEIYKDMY
# Summary of the method: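 Read-out: beta-lactamase FRET fluorescence after 2 h room-temperature incubation with LiveBLAzer B/G substrate. Cells were HEK293H carrying a UAS-bla reporter for PPARd, treated at 37 C with DMSO-dissolved compounds.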
# [10] = qHTS assay to identify small molecule antagonists of the peroxisome proliferator-activated receptor delta (PPARd) signaling pathway - cell viability counter screen (AID 743213); also: nearly all actives have a fitted effect of over 50% in size
# Summary of the method: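 HEK293H cells with the PPARd UAS-bla reporter, co-treated 17 h at 37 C with compounds and L165041 (300 nM final), were lysed with CellTiter-Glo. Luminescence indicated viable cell content.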
# [11] = molecular target: Bile acid receptor (Homo sapiens) (UniProt Q96RI1); experiment: qHTS assay to identify small molecule antagonists of the farnesoid-X-receptor (FXR) signaling pathway (AID 743217; active = well fitted inhibition curve with a large enough effect in the signal ratio in the repeat runs, not every such curve was filed as active; the % refers to the signal ratio)
# Sequence of Bile acid receptor (Homo sapiens) (Q96RI1 whole entry, looked up): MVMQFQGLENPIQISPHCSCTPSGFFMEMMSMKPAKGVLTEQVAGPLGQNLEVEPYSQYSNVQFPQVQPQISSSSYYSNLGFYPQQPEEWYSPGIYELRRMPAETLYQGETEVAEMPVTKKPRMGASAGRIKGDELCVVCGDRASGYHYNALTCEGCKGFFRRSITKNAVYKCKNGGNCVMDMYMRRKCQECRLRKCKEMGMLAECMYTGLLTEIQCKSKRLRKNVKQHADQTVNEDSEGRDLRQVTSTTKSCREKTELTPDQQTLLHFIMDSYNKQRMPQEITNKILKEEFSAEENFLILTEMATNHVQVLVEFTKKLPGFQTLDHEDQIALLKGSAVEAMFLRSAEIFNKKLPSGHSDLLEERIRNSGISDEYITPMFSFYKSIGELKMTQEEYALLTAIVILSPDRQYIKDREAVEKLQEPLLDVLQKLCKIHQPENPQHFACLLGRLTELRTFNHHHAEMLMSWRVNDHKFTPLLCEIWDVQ
# Summary of the method: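 Antagonist mode: chenodeoxycholic acid at 50 uM final stimulates a UAS-driven beta-lactamase reporter in HEK 293T FXR-bla cells during 16 h, 37C compound exposure. Read-out is FRET substrate fluorescence after 2 h at room temperature.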
# [12] = qHTS assay to identify small molecule agonists of the farnesoid-X-receptor (FXR) signaling pathway - cell viability counter screen (AID 743218); also: nearly all actives have a fitted effect of over 45% in size
# Summary of the method: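 Viability counter screen in the same wells: CellTiter-Glo luminescence, 30 min room-temperature incubation, measured after the beta-lactamase read. Cells were GeneBLAzer FXR-UAS-bla HEK 293T, compound-treated 16 h at 37C.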
# [13] = molecular target: Bile acid receptor (Homo sapiens) (UniProt Q96RI1); experiment: qHTS assay to identify small molecule agonists of the farnesoid-X-receptor (FXR) signaling pathway (AID 743220; active = well fitted activation curve with a large enough effect in the signal ratio in the repeat runs, not every such curve was filed as active; the % refers to the signal ratio)
# Summary of the method: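 FXR-UAS-bla HEK 293T cells carrying a UAS-driven beta-lactamase reporter were plated for 5 h at 37C/5% CO2, then exposed to DMSO-dissolved Tox21 10K compounds for 16 h at 37C. A LiveBLAzer B/G FRET substrate was loaded for 2 h at room temperature before fluorescence reading.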
# [14] = qHTS assay to identify small molecule antagonists of the farnesoid-X-receptor (FXR) signaling pathway - cell viability counter screen (AID 743221; active = well fitted cell-killing curve with a large enough effect in the repeat runs, not every such curve was filed as active; also: nearly all actives have a fitted effect of over 50% in size)
# Summary of the method: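 Multiplexed counter screen: viability of FXR-bla HEK 293T cells under agonist stimulation by chenodeoxycholic acid (50 uM, final) and test compound for 16 h at 37 C, measured by CellTiter-Glo luminescence in the reporter wells.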
# [15] = molecular target: Vitamin D3 receptor (Homo sapiens) (UniProt P11473); experiment: qHTS assay to identify small molecule agonists of the vitamin D receptor (VDR) signaling pathway (AID 743222; calls by dose curve)
# Sequence of Vitamin D3 receptor (Homo sapiens) (P11473 whole entry, looked up): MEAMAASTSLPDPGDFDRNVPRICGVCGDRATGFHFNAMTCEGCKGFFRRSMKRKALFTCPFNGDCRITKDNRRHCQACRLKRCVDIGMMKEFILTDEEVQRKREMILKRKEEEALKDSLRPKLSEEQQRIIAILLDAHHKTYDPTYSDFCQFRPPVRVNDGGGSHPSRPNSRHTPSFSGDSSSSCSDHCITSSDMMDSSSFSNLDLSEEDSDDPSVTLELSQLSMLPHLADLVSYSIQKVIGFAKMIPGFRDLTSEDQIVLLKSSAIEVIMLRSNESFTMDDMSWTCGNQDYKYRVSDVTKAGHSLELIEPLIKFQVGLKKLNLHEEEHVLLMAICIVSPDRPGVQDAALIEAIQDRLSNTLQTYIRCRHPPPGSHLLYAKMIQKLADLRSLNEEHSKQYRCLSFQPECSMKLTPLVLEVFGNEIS
# Summary of the method: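 Agonist mode, beta-lactamase reporter: fluorescence from LiveBLAzer B/G FRET substrate (2 h, room temperature) read after 16 h compound treatment at 37 C of VDR-bla cells, which were pre-incubated 4 h after seeding.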
# [16] = qHTS assay to identify small molecule agonists of the vitamin D receptor (VDR) signaling pathway - cell viability counter screen (AID 743224); also: series mostly up to about 63 µM; nearly all actives have a fitted effect of over 50% in size
# Summary of the method: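 Counter screen run in the same wells as the VDR-bla reporter assay: CellTiter-Glo luminescence, 30 min at room temperature, after 16 h compound treatment at 37C of cells pre-plated for 4 h.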
# [17] = qHTS assay for small molecule agonists of the antioxidant response element (ARE) signaling pathway - cell viability counter screen (AID 743203; calls by dose curve; also: nearly all actives have a fitted effect of over 55% in size)
# Summary of the method: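 Viability counter screen: CellTiter-Glo luminescence, read after 30 min at room temperature, in ARE-bla HepG2 wells. Compound exposure lasted 16 h at 37C/5% CO2, following a 5 h pre-incubation of the cells after plating.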
# [18] = qHTS assay to identify small molecule agonists of the peroxisome proliferator-activated receptor delta (PPARd) signaling pathway - cell viability counter screen (AID 743211); also: nearly all actives have a fitted effect of over 55% in size
# Summary of the method: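 Counter screen for cytotoxicity run in parallel with the PPARd reporter screen. Beta-lactamase reporter HEK293H cells exposed to compounds 17 h; ATP-based CellTiter-Glo luminescence quantified viability.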
# [19] = molecular target: Peroxisome proliferator-activated receptor delta (Homo sapiens) (UniProt Q03181); experiment: qHTS assay to identify small molecule antagonists of the peroxisome proliferator-activated receptor delta (PPARd) signaling pathway (AID 743215; active = well fitted inhibition curve with a large enough effect in the signal ratio in the repeat runs, not every such curve was filed as active; the % refers to the signal ratio;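 also: cells stimulated with agonist L165041 at 300 nM final during compound exposure; series mostly up to about 62 µM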)
# Summary of the method: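 Agonist L165041 (300 nM final) added with compound to PPARd-bla HEK293H UAS-bla reporter cells; 17 h incubation at 37 C. Read-out: LiveBLAzer FRET substrate, 2 h at room temperature, fluorescence intensity.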
# [20] = molecular target: Vitamin D3 receptor (Homo sapiens) (UniProt P11473); experiment: qHTS assay to identify small molecule antagonists of the vitamin D receptor (VDR) signaling pathway (AID 743223; active = well fitted inhibition curve with a large enough effect in the signal ratio in the repeat runs, not every such curve was filed as active; the % refers to the signal ratio)
# Summary of the method: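 Cells carrying a VDR-driven beta-lactamase reporter (VDR-bla) were co-treated with compound and 3 nM final 1alpha,25-dihydroxyvitamin D3 for 16 h at 37C; reporter activity was measured as FRET substrate fluorescence after 2 h at room temperature.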
compound,measurement,setting,value
CCCC[O][Al]([O]CCCC)[O]CCCC,Potency,[1],inactive
same,outcome,[2],inactive
same,outcome,[3],inactive
same,outcome,[4],inactive
same,outcome,[5],inactive
same,Potency,[6],inactive
same,Potency,[7],inactive
same,outcome,[8],inactive
same,outcome,[9],inactive
same,outcome,[10],inactive
same,outcome,[11],inactive
same,outcome,[12],inactive
same,outcome,[13],inactive
same,outcome,[14],inactive
same,outcome,[15],inactive
same,outcome,[16],inactive
CCCC(=O)CC,Potency,[1],inactive
same,outcome,[2],inactive
same,outcome,[3],inactive
same,outcome,[4],inactive
same,outcome,[5],inactive
same,Potency,[6],inactive
same,outcome,[17],inactive
same,Potency,[7],inactive
same,outcome,[18],inactive
same,outcome,[9],inactive
same,outcome,[10],inactive
same,outcome,[19],inactive
same,outcome,[12],inactive
same,outcome,[14],inactive
same,outcome,[15],inactive
same,outcome,[20],inactive
same,outcome,[16],inactive
CCCCN(CCCC)CCCCCCN(CCCC)CCCC,Potency,[1],inactive
same,outcome,[2],inactive
same,outcome,[3],inactive
same,outcome,[4],inactive
same,outcome,[5],inactive
same,outcome,[17],inactive
same,Potency,[7],inactive
same,outcome,[8],inactive
same,outcome,[18],inactive
same,outcome,[9],inactive
same,outcome,[10],inactive
same,outcome,[19],inactive
same,outcome,[12],inactive
same,outcome,[14],inactive
same,outcome,[15],inactive
OCCC(F)(F)C(F)(F)C(F)(F)C(F)(F)C(F)(F)C(F)(F)F,Potency,[1],inactive
same,outcome,[2],inactive
same,outcome,[3],inactive
same,outcome,[4],inactive
same,outcome,[5],inactive
same,outcome,[17],inactive
same,Potency,[7],inactive
same,outcome,[8],inactive
same,outcome,[18],inactive
same,outcome,[9],inactive
same,outcome,[10],inactive
same,outcome,[19],inactive
same,outcome,[11],inactive
same,outcome,[12],inactive
same,outcome,[13],inactive
same,outcome,[14],inactive
same,outcome,[16],inactive
CCCOc1ccc(C(=O)OCCN(CC)CC)cc1N,Potency,[1],1.33 µM (active)
same,outcome,[2],inactive
same,outcome,[3],inactive
same,outcome,[4],inactive
same,outcome,[5],inactive
same,outcome,[17],inactive
same,Potency,[7],inactive
same,outcome,[8],inactive
same,outcome,[18],inactive
same,outcome,[9],inactive
same,outcome,[10],inactive
same,outcome,[19],inactive
same,outcome,[12],inactive
same,outcome,[14],inactive
same,outcome,[15],inactive
same,outcome,[20],inactive
same,outcome,[16],inactive
CN(C)CCCN(C)C,activation,[1],-0.58% [at 8.47 µM]
same,"viability change, negative = cytotoxic",[2],-2.64% [at 8.47 µM]
same,activation,[3],-0.396% [at 7.08 µM]
same,"ratio activity, negative = inhibition",[4],4.44% [at 5.95 µM]
same,"activity change, negative = cytotoxicity",[5],-7.23% [at 5.95 µM]
same,activation,[6],-1.85% [at 8.36 µM]
same,"viability change, negative = cytotoxic",[17],5.88% [at 8.36 µM]
same,activation,[8],-0.827% [at 5.95 µM]
same,"activity change, negative = cytotoxicity",[18],-3.03% [at 5.95 µM]
same,activation,[9],-1.31% [at 5.95 µM]
same,"viability change, negative = cytotoxic",[10],1.43% [at 6.26 µM]
same,"ratio activity, negative = inhibition",[19],5.28% [at 6.26 µM]
same,"viability change, negative = cytotoxic",[12],2.3% [at 5.95 µM]
same,"activity change, negative = cytotoxicity",[14],0.644% [at 5.95 µM]
same,activation,[15],-2.68% [at 6.01 µM]
same,"activity change, negative = inhibition",[20],-1.32% [at 6.95 µM]
same,"activity change, negative = cytotoxicity",[16],0.624% [at 5.95 µM]
COCCCOc1cc(C[C@@H](C[C@H](N)[C@@H](O)C[C@H](C(=O)NCC(C)(C)C(N)=O)C(C)C)C(C)C)ccc1OC,Potency,[1],inactive
same,outcome,[2],inactive
same,outcome,[3],inactive
same,outcome,[4],inactive
same,outcome,[5],inactive
same,Potency,[6],inactive
same,outcome,[17],inactive
same,Potency,[7],inactive
same,outcome,[8],inactive
same,outcome,[10],inactive
same,outcome,[12],inactive
same,outcome,[14],inactive
CCC(C)c1nccnc1OC (centres undefined),Potency,[1],inactive
same,outcome,[2],inactive
same,outcome,[3],inactive
same,outcome,[4],inactive
same,outcome,[5],inactive
same,outcome,[17],inactive
same,Potency,[7],inactive
same,outcome,[8],inactive
same,outcome,[18],inactive
same,outcome,[9],inactive
same,outcome,[19],inactive
same,outcome,[11],inactive
same,outcome,[12],inactive
same,outcome,[13],inactive
same,outcome,[14],inactive
same,outcome,[15],inactive
same,outcome,[20],inactive
same,outcome,[16],inactive

# From PubChem BioAssay (Tox21)
